Our source for the growth values is PubChem BioAssay (NCI).

Each structure is given as a SMILES string. Compounds without any hit were thinned out: in the full panel of roughly 83,000, 20% have a hit.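 Activity criterion: percent growth below 10, measured after cells in 96-well plates were exposed to a single compound concentration for 48 hours.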 Activity calls are given as the source filed them.

For the test, the system named is MDA-MB-468 breast. Briefly: NCI-60 one-dose screen, 48 h (100 = growth as untreated, 0 = no growth, -100 = all killed). The following applies: 10 µM unless noted.
In the case of `COc1cc2nc(Cl)nc(Nc3cccc(C(=O)/C=C/c4ccc(Br)cc4)c3)c2cc1OC`, the growth is 85.7% (inactive).
As for `Clc1ccc2c(NCCCN3CCOCC3)c3oc4ccc(Cl)cc4c3nc2c1`, the figure is 44.2% (inactive); as for `Nc1nc(N)c2nc(-c3cccc(O)c3)c(-c3cccc(O)c3)nc2n1`, 10.4% (inactive); as for `CCCCn1c(-c2ccc(F)cc2)nc2cc(OC)c(OC)cc2c1=O`, 115% (inactive).
In the case of `Nc1cc(C(=O)O)[nH]c(=S)n1`, the growth is 95.3% (inactive).
`O=C1c2c(c3c4ccccc4n(CCCCCCN4CCOCC4)c3c3[nH]c4ccccc4c23)C(=O)N1O`: the growth is 103% (inactive).
Consider `O=C1NCN(CCO)CN1`, for which the growth is 99.9% (inactive).
As for `CCOC(=O)C1=C(N)Oc2c(sc3c(CC)cccc23)C1c1ccc(F)cc1` (stereo not given), the figure is 46.1% (inactive); as for `CCCCC(=O)Nc1ncc(Cc2ccccc2Cl)s1`, 14.1% (inactive).
With `Cc1cc(C)c(-c2c(C)cc(C)cc2CBr)c(CBr)c1`, the growth was 45.1% (inactive).
In the case of `CC(Oc1ccc(C(=O)NS(=O)(=O)C(C)(C)C)cc1C(F)(F)F)c1ccc(Oc2ccccc2)cn1` (stereo not given) it was 71.8% (inactive); in that of `COc1cc(C(=O)/C=C/c2c(C(F)(F)F)nc3sccn23)cc(OC)c1OC`, -53.4% (active); in that of `CCOc1ccc(/C=C(\C#N)c2cc3ccccc3[nH]2)cc1`, 33.4% (inactive).
`Nc1nc(N)nc(N2CCCCC2)n1`: the growth is 124% (inactive).
Consider `C#Cc1cccc(Nc2ncnc3ccc(NC(=O)c4ccccc4)cc23)c1`, for which the growth was -28.5% (active).
Take `CCOC(=O)/C(=C/c1ccccc1)C(=O)c1ccccc1`: the growth was 85.6% (inactive).
Turning to `Cn1ccc2c1CC1CN(Cc3ccco3)C(=O)C1C2C(=O)O` (stereo not given), the growth is 104% (inactive).
Consider `N#CC1=C2NCCCNc3oc(nc3C#N)Cc3ccccc3CC(=N1)O2`, for which the growth was 75.1% (inactive).
For the compound `CC(=O)OCC1SC(OC(C)=O)C(NC(=O)/C=C/CCl)C(OC(C)=O)C1OC(C)=O` (stereo not given), the growth is 98.5% (inactive).
As to `COc1cc(C(=O)c2cnc(-c3c[nH]c4cccc(C)c34)[nH]2)cc(OC)c1OC`, the growth was 2% (active).
As for `CNC(=O)c1ccc(Nc2ncc(C(F)(F)F)c(NCc3nccnc3N(C)S(C)(=O)=O)n2)cc1`, the figure is -50.1% (active); as for `CCOC(=O)C1=C(N)Oc2cc(OC)ccc2C1c1ccc(F)c(F)c1` (stereo not given), -37.8% (active).
`IP(CCCSc1n(Cc2ccc3ccccc3c2)c(-c2ccccc2)c(-c2ccccc2)[n+]1Cc1ccc2ccccc2c1)(c1ccccc1)(c1ccccc1)c1ccccc1`: the growth was -21.5% (active).
Take `COc1cc(-c2nc(SC(C)C)n(C(C)C)c(=O)c2C#N)ccc1OCc1ccccc1`: the growth was 66.8% (inactive).
On to `COc1ccc2c(c1)CCc1c-2n[nH]c1-c1[nH]nc2c1CCc1cc(OC)ccc1-2`, for which the growth is -6.6% (active).
Regarding `CC1(C)OC2C(CO)OC(n3ccc(=O)[nH]c3=O)C2O1` (stereo not given), the growth was 127% (inactive).
Consider `COCc1nc(NS(=O)(=O)c2ccc(N)cc2)nc(C)c1Br`, for which the growth is 99.1% (inactive).
On to `O=C(CCCCCCCC(=O)N1CCCCC1)N1CCCCC1`, for which the growth was 105% (inactive).
In the case of `O=[N+]([O-])c1ccc2[nH]cc(-c3c4ccsc4cc4[nH]c5ccc([N+](=O)[O-])cc5c34)c2c1` it was 1.21% (active); in that of `Cc1cccc2c1O/C(=C\c1ncc([N+](=O)[O-])n1C)C2=O`, -12.6% (active); in that of `Cc1c(Cl)cccc1NC(=O)c1sc2nc3c(cc2c1N)CCCCC3`, 22.4% (inactive).
Turning to `COc1cc(/C=N/Nc2ccccc2F)cc(OC)c1OC`, the growth was 97% (inactive).
As to `O=C(CCl)Nc1ccc2c(c1)C(=O)c1ccc(NC(=O)CCl)cc1C2=O`, the growth is -75.7% (active).
With `COc1ccc(NCc2cn(-c3ccc(C(=O)O)cc3)nc2-c2ccc(C(=O)O)cc2)cc1C(F)(F)F`, the growth was 98.6% (inactive).
`FC(F)(F)c1ccc(-c2nc(-c3nc4cc(Cl)c(Cl)cc4[nH]3)c3ccccn23)cc1`: the growth was 41.9% (inactive).
For `C/C(=C\c1cnc(C)s1)[C@@H]1C[C@@H]2O[C@@H]2CCC[C@H](C)[C@H](O)[C@@H](C)C(=O)C(C)(C)[C@@H](O)CC(=O)O1`, the growth was 43.4% (inactive).
With `COC1=CC(c2ccc[nH]2)=N/C1=C\c1[nH]c(C)c(CCCn2cc(CCCCCCCCC[C@@H]3Cc4cc(O)ccc4C4CC[C@]5(C)[C@@H](O)CC[C@H]5C43)nn2)c1C` (stereo not given in full), the growth was 30.1% (inactive).
For `O=Nc1ccc(O)c2ccccc12`, the growth is 11.7% (inactive).
As for `COc1ccc(/C=C(\c2cc(OC)c(OC)c(OC)c2)c2nnc(-c3cccs3)o2)cc1`, the growth is 77.7% (inactive).
In the case of `Nc1ccc(/C=N/Nc2ccnc3c(O)cccc23)c2cccnc12`, the growth was 73.6% (inactive).
